Measured values published in PubChem BioAssay (NCI).
“And” between values parts separate entries of the source, which are not always exact repeats. Equal values may be shown once. Compounds without any hit were thinned out: in the full panel of roughly 83,000, 20% have a hit.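 Cells were grown in 96-well plates and exposed to the test compound at a single concentration for 48 hours; results are reported as percent growth, with values below 10 considered active.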 A number with no mark means an inactive call. The source made the active and inactive calls.

Test system: MDA-MB-468 breast
Test: NCI-60 one-dose screen, 48 h (100 = growth as untreated, 0 = no growth, -100 = all killed)
Conditions: 10 µM unless noted

Row | Compound | growth
1 | COc1ccc(C(O)c2cc3c(N)c(C(=O)Nc4cccc(Br)c4)sc3nc2C)cc1 (stereo not given) | 19.6%
2 | CCOC(=O)CC1CSC(N/N=C/c2ccc(F)c(Br)c2)=N1 (stereo not given) | 116%
3 | O=C1Nc2ccc(Cl)cc2/C1=C/c1ccc(OCc2ccc(F)cc2)cc1 | 97.3%
4 | O=C(NCCCl)Nc1nccnc1OCc1ccc(F)cc1 | 102%
5 | NCCOc1ncccc1/C=C1\c2ccccc2-c2ccc(C(F)F)cc21 | 85.5%
6 | N/C(=N\C(N)=N\c1nc2ccccc2s1)c1ccncc1Cl | 90.3%
7 | C=C(C)[C@@H]1CC[C@]2(C)[C@H](CC=C3[C@@H]4CC(C)(C)CC[C@]4(C=O)CC[C@]32C)[C@@]1(C)CCCN | 51.3%
8 | O=C(Cn1c(=O)ccn(CCCCCCCCOc2ccc(Br)cc2)c1=O)Nc1ccc(Oc2ccc(Cl)cc2)cc1 | 34.2%
9 | COc1ccc([C@H]2[C@H](O)C(=O)N2c2cc(OC)c(OC)c(OC)c2)cc1 | 8.33% (active)
10 | O=C(Nc1cc(C(F)(F)F)cc(C(F)(F)F)c1)c1cc(Cl)ccc1O | -24% (active) and -1.83% (active)
11 | FC(F)(F)c1[nH]ncc1-c1nc2ccc3[nH]ncc3c2c2c1CCCC2 | 19.7%
12 | CSc1ccc(-c2n[nH]nc2-c2cc3ccccc3s2)cc1 | 54%
13 | Oc1c(CN2CCN(c3ccccc3F)CC2)cc(Br)c2cccnc12 | -43% (active)
14 | C=C1C(=O)O[C@H]2[C@H]1CC/C(COC(=O)/C=C\C(=O)NCc1ccc(Cn3c(=O)sn(CCCI)c3=O)cc1)=C\CC[C@@]1(C)O[C@@H]21 | -82.1% (active)
15 | CC(C)C[C@H](NC(=O)CCn1ccc2ccccc2c1=O)B(O)O | 6.61% (active)
16 | COc1ccc2c(c1)C(=O)c1c-2c(OCCN(C)C)nc2ccccc12 | 44.8%
17 | Oc1ccccc1-c1nc2ccccn2c1NCCN1CCOCC1 | 109%
18 | COCCn1cc(-c2nc(-c3cccnc3)cs2)c2cc(F)ccc21 | 100%
19 | COc1ccc(-c2cc(/C=C3\C(=O)Nc4cc(Cl)ccc43)[nH]n2)cc1 | 11.3%
20 | CC[C@@](C)(NC(=O)C(C)(C)NC(=O)[C@@H](NC(=O)[C@@H]1CCCN1C(=O)C(C)(C)NC(=O)[C@H](CC(C)C)NC(=O)CNC(=O)C(C)(C)NC(=O)[C@@H](NC(=O)C(C)(C)NC(=O)[C@H](CCC(N)=O)NC(=O)[C@H](C)NC(=O)C(C)(C)NC(=O)[C@H](C)NC(=O)C(C)(C)NC(=O)[C@H](C)NC(=O)C(C)(C)NC(C)=O)C(C)C)C(C)C)C(=O)N[C@@H](CCC(N)=O)C(=O)N[C@@H](CCC(N)=O)C(=O)N[C@H](CO)CC1CCCCC1 | -10.9% [5 µM] (active)

Row | Compound | growth
21 | CC(c1ccccc1)N1C(=O)/C(=C/c2csc(C#N)n2)SC1=S (stereo not given) | 63.5%
22 | Cc1ccc(S(=O)(=O)Oc2ccc([N+](=O)[O-])cc2[N+](=O)[O-])cc1 | 107%
23 | COc1ccc(-c2nc3sc(-c4ccc(OC)cc4)c(-c4ccc(OC)cc4)n3c2/C=C/c2ccc(C(C)C)cc2)cc1 | 98.9%
24 | Cc1cccc(/C=C/C(=O)Nc2ncc(Cc3cccc(C)c3)s2)c1 | -15.3% (active)
25 | COc1ccc(-c2nc(SCCC(C)C)nc(N/N=C\c3ccccc3O)c2C#N)cc1 | 88.6%
26 | O=C(C1CCCCC1)[C@@H]1[C@]2(C(=O)NC3CCCCC32)[C@@H]2CCCN2[C@@]12C(=O)NC1CCC(Cl)CC12 (stereo not given in full) | -67% [100 µM] (active)
27 | CCN(CC)CC(O)CNc1ccnc2cc(Cl)c(Cl)cc12 (stereo not given) | 83.5%
28 | O=C1c2ccccc2C(=O)c2sc(Nc3ccc(Cl)cc3)nc21 | 28.6%
29 | Nc1ncc([N+](=O)[O-])cn1 | 96.2%
30 | Nc1ncnc2c1c(-c1cccc(OCc3ccccc3)c1)cn2C1CC(CN2CCC2)C1 (stereo not given) | -12.3% (active)
31 | CC(Oc1ccc(Cl)cc1)c1ccccc1 (stereo not given) | 99.9%
32 | COc1ccc(/C=C2\N=C3Sc4cc(Cl)ccc4C(=O)N3C2=O)cc1 | 113%
33 | CC1(C)CC[C@]23CC[C@]4(C)[C@H](CC[C@@H]5[C@@]6(C)CCCN(CO)C(C)(C)[C@@H]6CC[C@]54C)[C@H]2[C@H]1OC3 | 84.9%
34 | O=C(CSc1nc2ccccc2[nH]1)NCc1ccccc1 | 101%
35 | C/C(=N\O)c1ccc(Cl)cc1 | 108%
36 | COc1cc(OC)c2c(c1)c1nc3cc(C)c(C)cc3nc1n2CCN(C)C | 117%
37 | CCCCCOC(=O)Nc1nc(=O)n(C2O[C@H](C)[C@@H](O)[C@H]2O)cc1F (stereo not given in full) | 99.1%
38 | CC(Oc1ccc(C(=O)NS(=O)(=O)C(C)(C)C)cc1C(F)(F)F)c1ccc(Oc2ccccc2)cn1 (stereo not given) | 71.8%
39 | COc1ccc(/C=N/NC(=O)c2cnn3c2NC(c2ccccc2)C3)cc1OC1CCCC1 (stereo not given) | 91.1%
40 | CCN1C(=S)N(c2ccccc2)C2C1NN=c1s/c(=C3\C(=O)N(C(C)C)c4ccccc43)c(=O)n12 (stereo not given) | 94.5%
